# Results from PubChem BioAssay (NCATS).
# Where “and” joins values, the source holds several entries; their conditions need not be identical. Equal entries are not always repeated. A number with no mark means an inactive call. Records with an inconclusive call do not appear. A call without a number means that no potency is given here. Calls of active or inactive are those of the source. Unless noted, the call rests on the fitted dose curve; in most records, active means well fitted curve in the direction sought with a large enough effect; inconclusive means small, poorly fitted or top-dose-only effect, or another doubt; inactive means no such curve, though single readings can be large; an effect the other way counts as inactive or inconclusive.
# Tests used:
# [1] = S16 Schwann cell viability assay (CellTiter-Glo assay) (AID 624031);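 further: cellular ATP luminescence as a viability measure; series mostly up to about 58 µM; nearly all actives have a fitted effect of over 70% in size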
# Method in brief: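 Luminescent ATP read-out (CellTiter-Glo) after 24 h compound exposure of native S16 rat Schwann cells at 37 °C. Signals were normalized between cell-free wells and DMSO-treated cells, set as 0% activity.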
# [2] = S16 Schwann cell PMP22 intronic element firefly luciferase assay (AID 624032); further: nearly all actives have a fitted effect of over 30% in size; further: potency means the concentration at half of the fitted maximal effect
# Method in brief: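 Rat S16 Schwann cells stably carrying a PMP22 intronic element-driven Fluc reporter were seeded overnight, then exposed to compounds for 24 h at 37 °C. Luminescence was normalized to PTC124 (positive control) and DMSO (0% activity).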
# [3] = S16 Schwann cell PMP22 intronic element beta-lactamase assay (AID 624044; calls by dose curve; further: nearly all actives have a fitted effect of over 15% in size)
# Method in brief: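 Rat S16 Schwann cells with beta-Lac driven by a PMP22 intronic element, compound-treated 24 h at 37 °C. LiveBLAzer FRET B/G read: 460 nm normalized to potassium clavulanate vs DMSO; 535 nm FRET as viability; concentration-effect curves classified.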
# [4] = qHTS Assay for Identifying Gametocytocidal Compounds (AID 743244);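 further: actives lower the fluorescent signal which means gametocytes are killed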; conditions: P. falciparum 3D7 stage III-V gametocytes, alamarBlue, 72 h; max response: hits give low values
# Method in brief: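 In this qHTS viability screen, late-stage 3D7 gametocytes are incubated with compound for 72 h, then with alamarBlue for 24 h; reduced resorufin fluorescence marks killing.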
# [5] = qHTS assay for small molecule activators of the p53 signaling pathway (AID 651743; active means well fitted activation curve with a large enough effect in the signal ratio, not every such curve was filed as active; the % refers to the signal ratio; further: series mostly up to about 92 µM); conditions: HCT-116 p53RE-bla, beta-lactamase FRET ratio, 16 h; hits give high values
# Method in brief: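 p53RE-bla HCT-116 cells with a stably integrated beta-lactamase reporter under p53 response elements were plated, rested 5 hours at 37 C/5% CO2, then exposed to compounds in DMSO for 16 hours at 37 C. LiveBLAzer B/G FRET substrate was read after 2 hours at room temperature.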
# [6] = qHTS assay for small molecule activators of the nuclear factor-kappa B (NF-kB) signaling pathway (AID 651749; active means well fitted activation curve with a large enough effect in the signal ratio; the % refers to the signal ratio; further: series mostly up to about 77 µM); conditions: NF-kB-bla ME-180 cells, beta-lactamase FRET ratio, 16 h; hits give high values
# Method in brief: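 ME-180 cells stably carrying a beta-lactamase reporter under an NF-kB response element were exposed to compound or DMSO vehicle for 16 hr at 37C, 5% CO2. Pathway activation was read by FRET, since reporter expression disrupts FRET.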
# [7] = qHTS assay for small molecule disruptors of the mitochondrial membrane potential - 1 hr assay (AID 651754; calls by dose curve; further: nearly all actives have a fitted effect of over 35% in size)
# Method in brief: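 HepG2 cells, attached overnight at 37C, were exposed to compound or DMSO vehicle for 1 hr at 37C, 5% CO2, then stained with Mito-MPS dye for 30 min. Red aggregate versus green monomer fluorescence reports membrane potential.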
# [8] = qHTS assay for small molecule disruptors of the mitochondrial membrane potential - 5 hr assay (AID 651755; calls by dose curve; further: nearly all actives have a fitted effect of over 40% in size)
# Method in brief: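 HepG2 cells, attached overnight at 37C, were exposed to compound or DMSO for 5 hr at 37C, 5% CO2. Mito-MPS dye was then added for 30 min, and fluorescence read at 490/535 nm (monomers) and 540/590 nm (aggregates).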
# [9] = molecular target: Tumor necrosis factor (Homo sapiens) (UniProt P01375); assay: qHTS assay to identify small molecules that stimulate Tumor Necrosis Factor-alpha (TNF-alpha) secretion (AID 651757; active means well fitted curve in the direction sought with a large enough effect in the signal ratio; the % refers to the signal ratio)
# Chain of Tumor necrosis factor (Homo sapiens) (P01375 whole entry, looked up): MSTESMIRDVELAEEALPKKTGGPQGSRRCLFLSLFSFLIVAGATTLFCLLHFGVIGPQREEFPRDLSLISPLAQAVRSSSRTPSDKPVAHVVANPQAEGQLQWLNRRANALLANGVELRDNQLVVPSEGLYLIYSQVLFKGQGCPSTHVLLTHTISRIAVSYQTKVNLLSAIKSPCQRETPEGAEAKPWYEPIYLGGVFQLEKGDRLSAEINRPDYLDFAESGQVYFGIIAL
# Method in brief: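 THP-1 cells were exposed to compounds for 17 hrs at 37 C, after which secreted TNF-alpha was measured by homogeneous HTRF (TR-FRET) using cryptate- and XL665-labeled anti-TNF-alpha antibodies, read after 3 hr at room temperature.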
# [10] = qHTS assay for environmental chemicals that activate the Aryl hydrocarbon Receptor (AhR) signaling pathway (AID 651777); conditions: 1A2-DRE human hepatoma cells, luciferase, 24 h; hits give high values; further: nearly all actives have a fitted effect of over 15% in size
# Method in brief: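 1A2-DRE human hepatoma reporter line; 1,200 cells/well; cmpd or DMSO 24 h, 37 C/5% CO2; One-Glo 30 min RT; luciferase lum.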
# [11] = molecular target: Peroxisome proliferator-activated receptor alpha (Homo sapiens) (UniProt Q07869); assay: qHTS assay for small molecule agonists of the peroxisome proliferator-activated receptor alpha (PPARalpha) signaling pathway (AID 651778); conditions: PathHunter PPARalpha complementation, chemiluminescence, 6 h; hits give high values
# Chain of Peroxisome proliferator-activated receptor alpha (Homo sapiens) (Q07869 whole entry, looked up): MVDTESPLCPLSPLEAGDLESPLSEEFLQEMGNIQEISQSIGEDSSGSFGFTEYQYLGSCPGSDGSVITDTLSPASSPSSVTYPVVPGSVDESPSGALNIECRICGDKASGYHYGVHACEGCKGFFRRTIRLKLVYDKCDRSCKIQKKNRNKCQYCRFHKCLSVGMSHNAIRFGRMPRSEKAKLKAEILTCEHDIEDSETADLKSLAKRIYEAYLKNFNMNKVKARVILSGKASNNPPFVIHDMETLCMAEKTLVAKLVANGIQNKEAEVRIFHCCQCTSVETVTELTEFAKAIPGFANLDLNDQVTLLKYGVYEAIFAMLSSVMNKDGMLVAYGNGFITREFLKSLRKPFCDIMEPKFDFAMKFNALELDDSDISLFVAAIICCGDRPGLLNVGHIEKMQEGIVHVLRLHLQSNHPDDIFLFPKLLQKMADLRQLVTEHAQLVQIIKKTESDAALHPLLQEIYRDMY
# Method in brief: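 Cells plated at 2,000/well and held overnight at 37 C, 5% CO2, then compound added by pin tool for 6 hr; after PathHunter detection reagent and 60 min at room temperature, chemiluminescence from enzyme complementation was read.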
# [12] = molecular target: Nuclear receptor ROR-gamma (Homo sapiens) (UniProt P51449); assay: qHTS assay for small molecule antagonists of the retinoid-related orphan receptor gamma (ROR-gamma) signaling pathway (AID 651802); further: series mostly up to about 92 µM; nearly all actives have a fitted effect of over 60% in size
# Chain of Nuclear receptor ROR-gamma (Homo sapiens) (P51449 whole entry, looked up): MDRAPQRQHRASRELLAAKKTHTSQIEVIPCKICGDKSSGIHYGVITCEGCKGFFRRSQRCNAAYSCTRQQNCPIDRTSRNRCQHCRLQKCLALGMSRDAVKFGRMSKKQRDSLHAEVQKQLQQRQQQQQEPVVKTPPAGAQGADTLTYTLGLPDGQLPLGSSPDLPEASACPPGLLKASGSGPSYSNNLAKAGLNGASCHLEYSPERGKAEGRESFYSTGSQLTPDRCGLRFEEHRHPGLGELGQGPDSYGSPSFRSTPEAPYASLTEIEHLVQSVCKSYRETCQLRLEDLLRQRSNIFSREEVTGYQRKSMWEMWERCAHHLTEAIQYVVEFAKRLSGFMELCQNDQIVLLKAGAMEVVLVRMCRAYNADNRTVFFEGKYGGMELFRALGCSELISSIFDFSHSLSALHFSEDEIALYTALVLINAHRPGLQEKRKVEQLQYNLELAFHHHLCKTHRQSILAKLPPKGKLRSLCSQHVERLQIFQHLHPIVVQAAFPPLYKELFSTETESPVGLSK
# Method in brief: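 CHO cells carrying TET-inducible ROR-gamma and an ROR response element–luciferase reporter were exposed to compound, then induced with doxycycline. After 16hr at 37C, luminescence was read; lower signal indicates antagonism.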
# [13] = qHTS assay for small molecule agonists of the antioxidant response element (ARE) signaling pathway measured by Nrf2-dependant transcriptional activity (AID 720636; active means well fitted curve in the direction sought with a large enough effect in the repeat runs; an effect the other way counts as inactive or inconclusive;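 further: HepG2 cells with an ARE-driven luciferase reporter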)
# Method in brief: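 Cells: ARE-luc HepG2 with Nrf2-responsive luciferase. Medium contained 1% dialyzed FBS. Compound exposure lasted 16 hr at 37 C and 5% CO2, followed by ONE-Glo luciferase detection.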
# [14] = qHTS assay for small molecule agonists of the antioxidant response element (ARE) signaling pathway measured by Nrf2-dependant transcriptional activity - cell viability counter screen (AID 720653; active means well fitted curve in the direction sought with a large enough effect in the repeat runs; an effect the other way counts as inactive or inconclusive); conditions: ARE-bla HepG2 viability, CellTiter-Glo ATP luminescence, 16 h; hits give low values
# Method in brief: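 ARE-bla HepG2 cells (2,000/well) rested 5 hrs at 37C/5% CO2, then exposed to compounds in DMSO for 16 hrs. Viability was read in the same wells as intracellular ATP by luminescence, 30 min at room temperature after reagent addition.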
# [15] = qHTS assay for cell viability of HEK293 cells (AID 743288); conditions: ATP luminescence (CellTiter-Glo), 18 h, hits give low values; further: nearly all actives have a fitted effect of over 50% in size
# Method in brief: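 The Tox21 protocol used parental HEK293 cells treated for 18 h at 37 C with compounds delivered by pintool; ATP-coupled luminescence after 30 min at room temperature gave viability.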
# [16] = qHTS assay for cell viability of the p53RE-bla HCT-116 cell line (AID 743292); further: nearly all actives have a fitted effect of over 55% in size
# Method in brief: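 HCT-116 p53RE-bla cells seeded 4,000/well; 5 h at 37 C; compound (DMSO) added; 16 h at 37 C; CellTiter-Glo added, 30 min RT; luminescence read.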
# [17] = qHTS assay for small molecule agonists of the antioxidant response element (ARE) signaling pathway (AID 651741; active means well fitted activation curve with a large enough effect in the signal ratio; the % refers to the signal ratio; further: potency means the concentration at half of the fitted maximal effect)
# Method in brief: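 ARE-bla HepG2 cells (beta-lactamase reporter under ARE control) were plated at 2,000 cells/well, preincubated 5 h at 37 C/5% CO2, then treated with DMSO-dissolved compounds for 16 h at 37 C; LiveBLAzer B/G FRET substrate added, fluorescence read after 2 h at room temperature.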
# [18] = qHTS assay to identify small molecules that stimulate interleukin-8 (IL-8) secretion (AID 651758; active means well fitted activation curve with a large enough effect in the signal ratio; the % refers to the signal ratio)
# Method in brief: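 THP-1, 2000 cells/well; cpd 16 h, 37 C; add cryptate + XL665 anti-IL-8 Abs; RT 1-3 h; TR-FRET read.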
smiles,measurement,setting,value
CCCCC1(COC(=O)CCC(=O)O)C(=O)N(c2ccccc2)N(c2ccccc2)C1=O,outcome,[1],inactive
same,Potency,[2],inactive
same,outcome,[3],inactive
same,max response,[4],1.1%
CC(C)c1cc2c(cc1S(=O)(=O)O)[C@@]1(C)CCC[C@@](C)(C(=O)O)[C@@H]1CC2,outcome,[1],inactive
same,Potency,[2],inactive
same,outcome,[3],inactive
same,max response,[4],-8.74%
N[C@@H](Cc1ccc(O)cc1)C(=O)O,outcome,[1],inactive
same,Potency,[2],inactive
same,outcome,[3],inactive
same,max response,[4],0.124%
CC(=O)NS(=O)(=O)c1ccc(N)cc1,outcome,[1],inactive
same,Potency,[2],inactive
same,outcome,[3],inactive
same,activation,[5],-3.02%
same,activation,[6],-0.656%
same,Potency,[7],inactive
same,Potency,[8],inactive
same,outcome,[9],inactive
same,activation,[10],-0.967%
same,max response,[11],-6.08%
same,outcome,[12],inactive
same,outcome,[13],inactive
same,max response,[14],-11.8%
same,max response,[4],2.53%
same,max response,[15],-3.22%
same,outcome,[16],inactive
Cc1cc(OI)c(C(C)C)cc1-c1cc(C(C)C)c(OI)cc1C,outcome,[1],inactive
same,Potency,[2],inactive
same,outcome,[3],inactive
same,max response,[4],3.81%
O=C(CN1CCNCC1)NC1CCCCC1,outcome,[1],inactive
same,Potency,[2],inactive
same,outcome,[3],inactive
CCc1nnc(NS(=O)(=O)c2ccc(N)cc2)s1,outcome,[1],inactive
same,Potency,[2],inactive
same,outcome,[3],inactive
same,max response,[4],-5.5%
CCN(CC)S(=O)(=O)c1ccc(C(=O)O)cc1,outcome,[1],inactive
same,Potency,[2],inactive
same,outcome,[3],inactive
c1ccc2[nH]ccc2c1,outcome,[1],inactive
same,Potency,[2],inactive
same,outcome,[3],inactive
same,max response,[4],-5.55%
CCOC(=O)c1cccnc1,outcome,[1],inactive
same,Potency,[2],inactive
same,outcome,[3],inactive
same,max response,[4],2.39%
CC(C)(C)C(=O)OCOC(=O)[C@@H]1N2C(=O)[C@@H](NC(=O)[C@H](N)c3ccccc3)[C@H]2SC1(C)C,outcome,[1],inactive
same,Potency,[2],inactive
same,outcome,[3],inactive
same,max response,[4],0.54%
O=S1(=O)OC(c2ccc(O)cc2)(c2ccc(O)cc2)c2ccccc21,outcome,[1],inactive
same,Potency,[2],10.2 µM (active)
same,outcome,[3],inactive
same,max response,[4],21.8%
Nc1ccc(C(=O)Oc2ccccc2)c(O)c1,outcome,[1],inactive
same,Potency,[2],inactive
same,outcome,[3],inactive
same,max response,[4],-7.01%
CC(O)CCCCn1c(=O)c2c(ncn2C)n(C)c1=O (configuration not stated),outcome,[1],inactive
same,Potency,[2],inactive
same,outcome,[3],inactive
same,max response,[4],-9.87%
COc1ccc2cc(CCC(C)=O)ccc2c1,outcome,[1],inactive
same,Potency,[2],inactive
same,outcome,[3],inactive
same,max response,[4],-1.38%
Cn1c([N+](=O)[O-])cnc1COC(N)=O,outcome,[1],inactive
same,Potency,[2],inactive
same,max response,[4],1.6%
Cc1cc(C)nc(NS(=O)(=O)c2ccc(N)cc2)n1,outcome,[1],inactive
same,Potency,[2],inactive
same,Potency,[17],inactive
same,activation,[5],-3.59% and 3.14%
same,outcome,[9],inactive
same,activation,[10],-1.73% and 0.131%
same,max response,[11],-5.72% and -2.38%
same,outcome,[13],inactive
same,max response,[14],-4.69% and 1.65%
same,max response,[4],-2.99%
same,max response,[15],2.28% and -2.43%
same,outcome,[16],inactive
NCc1ccc(S(N)(=O)=O)cc1,outcome,[1],inactive
same,Potency,[2],inactive
same,outcome,[3],inactive
same,max response,[4],-0.707%
OCc1ccc(Cl)cc1Cl,outcome,[1],inactive
same,Potency,[2],inactive
same,outcome,[3],inactive
same,max response,[4],-2.07%
CC(C)CCCC(C)CCCC(C)CCCCC(C)CCCC(C)CCCC(C)C (configuration not stated),outcome,[1],inactive
same,Potency,[2],inactive
same,max response,[4],5.26%
FC(F)(F)C(Cl)Br (configuration not stated),outcome,[1],inactive
same,Potency,[2],inactive
same,activation,[5],-1.4%
same,outcome,[9],inactive
same,outcome,[18],inactive
same,activation,[10],0.539%
same,max response,[11],-5.56%
same,outcome,[13],inactive
same,max response,[14],-1.89%
same,max response,[4],-11.3%
same,max response,[15],6.13%
same,outcome,[16],inactive
COC(=O)c1ccc(O)cc1,outcome,[1],inactive
same,Potency,[2],inactive
same,Potency,[17],19.3 µM (active)
same,activation,[6],-2.57%
same,activation,[10],7.25%
same,max response,[11],-1.49%
same,max response,[14],-3.37%
same,max response,[4],-9.3%
same,max response,[15],1.25%
same,outcome,[16],inactive
COc1ccc(O)cc1,outcome,[1],inactive
same,Potency,[2],inactive
same,Potency,[17],inactive
same,activation,[5],1.27%
same,activation,[6],0.533%
same,outcome,[9],inactive
same,activation,[10],0.2%
same,max response,[11],-1.68%
same,outcome,[13],inactive
same,max response,[14],-1.63%
same,max response,[4],-2.64%
same,max response,[15],-0.79%
same,outcome,[16],inactive
CC(=O)Nc1ccc(C(=O)O)cc1,outcome,[1],inactive
same,Potency,[2],inactive
same,activation,[5],-0.0847%
same,activation,[6],-1.2%
same,outcome,[9],inactive
same,activation,[10],0.454%
same,max response,[11],-0.167%
same,outcome,[12],inactive
same,outcome,[13],inactive
same,max response,[14],-5.69%
same,max response,[4],7.86%
same,max response,[15],-10.3%
same,outcome,[16],inactive
Cc1onc(-c2ccccc2)c1-c1ccc(S(N)(=O)=O)cc1,outcome,[1],inactive
same,Potency,[2],inactive
same,max response,[4],7.78%
CCCCCCCCCCCCCCCCN,outcome,[1],inactive
same,Potency,[2],inactive
same,outcome,[3],inactive
same,max response,[4],6.4%
NC(=O)c1ccc([N+](=O)[O-])cc1Cl,outcome,[1],inactive
same,Potency,[2],inactive
same,outcome,[3],inactive
same,max response,[4],-9.98%
CNCc1ccccc1,outcome,[1],inactive
same,Potency,[2],inactive
same,max response,[4],8.64%
O=C(CCBr)N1CCN(C(=O)CCBr)CC1,outcome,[1],inactive
same,Potency,[2],inactive
same,outcome,[3],inactive
same,max response,[4],-1.41%
